Bioassay records deposited in PubChem BioAssay by several laboratories.
L major viab: inhibitors of Leishmania major promastigote growth; inhibition, % at 10 µM; AID 1063; 9% of 200,000 active; Leishmania major promastigotes, resazurin fluorescence viability; in the data active means inhibition above about 50%;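 further: promastigotes grown with compound for 44 hours at 28 °C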
ROMK primary: modulates human ROMK potassium channel activity; Tet-inducible ROMK, thallium flux fluorescence; actives lie on both sides; 2% of 130,000 active; B-score at 10 µM; AID 1918; P48048;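 active means signal ratio slope over the read window, or its plate-corrected B-score, at least 3 SD from the plate mean, either direction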;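 further: B-score of the F/F0 ratio slope over 7 to 12 s after thallium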
Target sequence (P48048 whole entry, looked up): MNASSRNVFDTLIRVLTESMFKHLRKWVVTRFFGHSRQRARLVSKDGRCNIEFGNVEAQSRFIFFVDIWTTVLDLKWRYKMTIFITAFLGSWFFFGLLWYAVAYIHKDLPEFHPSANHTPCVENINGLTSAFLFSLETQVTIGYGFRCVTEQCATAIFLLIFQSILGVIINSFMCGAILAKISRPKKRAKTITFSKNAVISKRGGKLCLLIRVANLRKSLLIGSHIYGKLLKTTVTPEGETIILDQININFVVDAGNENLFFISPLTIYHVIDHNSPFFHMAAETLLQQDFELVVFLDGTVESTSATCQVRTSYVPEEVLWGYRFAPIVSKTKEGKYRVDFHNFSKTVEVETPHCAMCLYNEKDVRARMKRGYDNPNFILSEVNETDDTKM
Cl transport mod: modulates chloride dependent transport by human KCC2. 2.2% of 190,000 active. AID 1456. Q9H2X9. B-score of Tl+ flux slope (higher = more flux/activation; lower = inhibition) at 10 µM. KCC2 cells, thallium flux FluoZin-2 fluorescence;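 active means thallium flux slope and its plate-corrected score both differing from the plate sample mean at a set confidence after two filtering rounds, in either direction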;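 further: slope of fluorescence scaled to starting intensity during 10 to 20 s after thallium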
m-calpain inh: inhibitors of pig calpain II; purified calpain II, fluorogenic peptide substrate, 30 min; 0.37% of 220,000 active; inhibition, % at 16 µM;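 active means inhibition above about 50%, limit read from the data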
WT yeast gro inh: growth inhibition of WT yeast, mitochondrial fusion screen | AID 1362 | inhibition, % at 10 µM | 2.1% of 190,000 active | mitochondrial fusion phenotypic screen, WT strain; in the data active means inhibition above about 58%; tested in S. cerevisiae
Active calls of the source: *. Rows were chosen to be rich in hits. Some 12% of all compounds tested hit in one or more screens of this group.

Results for COc1ccccc1NS(=O)(=O)c1cc(NC(=O)c2ccccc2F)ccc1N1CCOCC1 ?
L major viab: 40.0; ROMK primary: 0.485; Cl transport mod: 0.264; m-calpain inh: -54.2; WT yeast gro inh: -5.2

What do the screens show for `CC1Sc2n(c3ccccc3[n+]2C)N=C1c1ccccc1` (stereo not given)?
L major viab: 98.6*; Cl transport mod: -0.279; m-calpain inh: 34.9; WT yeast gro inh: 3.1

Results for CCOC(=O)c1c(NS(=O)(=O)Cc2ccccc2)sc2c1CCCC2 ?
L major viab: -10.9; ROMK primary: 3.58*; Cl transport mod: 144*; m-calpain inh: -117.0; WT yeast gro inh: 30.6

How did C=C(C)C1CC=C(CN2CCC(O)CC2)CC1 (stereo not given) do in these assays?
L major viab: 92.8*; ROMK primary: 0.0197; Cl transport mod: 0.185; m-calpain inh: -30.8; WT yeast gro inh: -14.9

Results for COc1ccc(N(C(=O)C(C)C)S(=O)(=O)c2cccs2)cc1 ?
L major viab: 80.2*; ROMK primary: 0.301; Cl transport mod: -0.629; m-calpain inh: 22.4; WT yeast gro inh: -5.8

What do the screens show for `O=C(/C=C/c1ccccc1)NC(=S)NNC(=O)c1cccnc1`?
L major viab: 55.5*; Cl transport mod: 0.043; m-calpain inh: 25.1; WT yeast gro inh: -3.2

What do the screens show for `COc1ccc(Cl)c(Cn2c(NCC(C)O)nc3c2c(=O)n(C)c(=O)n3C)c1` (stereo not given)?
L major viab: 2.3; ROMK primary: 0.457; m-calpain inh: 21.5; WT yeast gro inh: -17.4

What do the screens show for `O=C(NCCN1C(=O)S/C(=C\c2ccc(OC(F)F)cc2)C1=O)c1cnccn1`?
L major viab: 34.1; ROMK primary: 0.614; Cl transport mod: -0.51; m-calpain inh: -10.3; WT yeast gro inh: -11.2

What do the screens show for `COc1ccc(OC)c(C(=O)C2COC(=O)C2)c1` (stereo not given)?
L major viab: 55.8*; ROMK primary: 1.15; Cl transport mod: 0.904; m-calpain inh: -10.8; WT yeast gro inh: 21.3

What do the screens show for `CCCCCNCc1cccc(Br)c1`?
L major viab: 74.5*; ROMK primary: -0.778; Cl transport mod: -0.155; m-calpain inh: 2.7; WT yeast gro inh: 15.0

What do the screens show for `Cc1noc(C)c1C(=O)N1CCCC(C(=O)c2cccc(C(F)(F)F)c2)C1` (stereo not given)?
L major viab: 3.0; ROMK primary: 0.266; Cl transport mod: 0.241; m-calpain inh: 4.8; WT yeast gro inh: -3.3

How did CCc1cc(OCCOCCN(C)C)ccc1Cl do in these assays?
L major viab: 97.9*; ROMK primary: 0.018; Cl transport mod: -0.936; m-calpain inh: 9.5; WT yeast gro inh: 8.1

Results for COc1ccc(-c2cc(C3CCN(Cc4cccc(C(F)(F)F)c4)CC3)[nH]n2)cc1 ?
L major viab: 67.6*; ROMK primary: 0.239; Cl transport mod: 0.0505; m-calpain inh: 17.2; WT yeast gro inh: 46.1

How did Cc1ccc(S(=O)(=O)N2CCOCC2)cc1C(=O)c1nccn1C do in these assays?
L major viab: -16.6; ROMK primary: -0.228; Cl transport mod: 1.24; m-calpain inh: -13.3; WT yeast gro inh: 8.5

What do the screens show for `O=c1cc(CSc2n[nH]c(=O)n2C2CC2)c2ccc(O)cc2o1`?
ROMK primary: 0.301; Cl transport mod: -0.081; m-calpain inh: -50.3

How did CCN(CC)CC(=O)NN=C(c1ccccc1)c1ccccc1 do in these assays?
L major viab: 18.8; m-calpain inh: -8.9; WT yeast gro inh: -5.6

How did CCOC(=O)c1sc(NC(=O)Nc2ccccc2)cc1C do in these assays?
L major viab: 92.4*; ROMK primary: -0.84; Cl transport mod: -0.317; m-calpain inh: 37.5; WT yeast gro inh: 41.2

Results for Cc1ccc(NC(=O)c2cccc(OCc3c(C)noc3C)c2)cc1 ?
L major viab: 82.7*; ROMK primary: -1.1; Cl transport mod: -1.65; m-calpain inh: 12.4; WT yeast gro inh: -5.9

Results for C=CCc1cc(OC)ccc1OCCOCCC(C(=O)OCC)C(=O)OCC ?
L major viab: 53.6*; ROMK primary: 0.787; Cl transport mod: -1.06; m-calpain inh: -2.3; WT yeast gro inh: -0.3

Results for Cc1cccc(-c2noc(CCCOc3ccc(Cl)cc3Cl)n2)c1 ?
L major viab: -5.2; ROMK primary: 0.0107; Cl transport mod: 0.109; m-calpain inh: -51.1; WT yeast gro inh: 35.8

How did CCOC(=O)C1=C(C)N=C2c3ccccc3C(=O)C2C1c1ccc(C)cc1 (stereo not given) do in these assays?
L major viab: 5.1; ROMK primary: -0.0117; Cl transport mod: -0.000435; m-calpain inh: 8.6; WT yeast gro inh: 3.7

What do the screens show for `COc1ccc(OC)c(S(=O)(=O)NC2CCN(Cc3ccccc3)CC2)c1`?
L major viab: -1.6; Cl transport mod: -1.27; m-calpain inh: -38.9; WT yeast gro inh: 1.7
